Our source for the growth values is PubChem BioAssay (NCI).

Compounds without any hit were thinned out: in the full panel of roughly 83,000, 20% have a hit.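 Values shown are percent growth following 48 h exposure of cells in 96-well plates to a single concentration of compound; below 10 was considered active.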 Values without a mark were called inactive. The source made the active and inactive calls.

The subject of the experiment is PC-3 prostate. Nature of the experiment: NCI-60 one-dose screen, 48 h (100 = growth as untreated, 0 = no growth, -100 = all killed). Particulars: 10 µM unless noted.
Consider `COc1cc(Cl)cc(-c2nn(-c3cccc(NC(=O)c4cc(C(F)(F)F)cc(C(F)(F)F)c4)c3)cc2-c2ccncc2)c1`, for which the growth was 35.6%.

Regarding `O=C(Oc1ccccc1)C(Br)C(Br)c1ccccc1` (stereo unspecified), the growth is 55.4%.

Turning to `c1cc[n+](Cc2ccnc3ccccc23)cc1`, the growth is 80.8%.

In the case of `CCCCOP(=O)(OCCCC)C(C(=O)OCC)C(CC(=O)OCC)C(=O)OCC` (stereo unspecified), the growth was 88.6%.

With `CCCCCc1c(C)[nH]c(/C=C2\N=C(c3ccc[nH]3)C=C2Oc2ccccc2)c1C`, the growth was -21.6% [100 µM] (active).

As to `CC[C@@H](c1ccc(O)c(O)c1)[C@@H](CC)c1ccc(O)c(O)c1`, the growth was 75.5%.

In the case of `COc1ccc(-c2cnc(SCC(=O)Nc3ccc(-c4nc5ccccc5s4)cc3)n2-c2ccc(OC)cc2)cc1`, the growth was 97%.

Consider `O=C(Nc1ccccc1S)c1ccccc1`, for which the growth was 88.5%.

Regarding `Cc1sc2nc(NCc3ccccc3)[nH]c(=O)c2c1C`, the growth was 48.1%.

For `CCCCCCCCCCNCCSS(=O)(=O)O`, the growth was 88.7%.

`O=C1CSC(c2ccccc2Cl)N1c1nnc(Cn2nnc3ccccc32)o1` (stereo unspecified): the growth was 68.9%.

Consider `O=C(Nc1nc(-c2ccc(Cl)cc2)cs1)c1cc(-c2ccc(Br)cc2)nc2ccc(Cl)cc12`, for which the growth is 40.2%.

Turning to `NS(=O)(=O)c1ccc(-n2ncc3c(SCc4ccccc4)ncnc32)cc1`, the growth was 90.9%.

In the case of `Nc1nc2c(c(=O)[nH]1)C1(C(=O)Nc3ccccc31)c1c(nc(N)[nH]c1=O)N2`, the growth was 103%.

Take `CCSc1nc(Nc2ccc(S(=O)(=O)Nc3ccon3)cc2)c(C#N)c(-c2cccc(Br)c2)n1`: the growth is 79.6%.

Consider `Cc1ccc(C2=NNC(c3sc(Cl)nc3Cl)C2)cc1` (stereo unspecified), for which the growth was 93.6%.

Consider `CC(=O)Nc1c(Cl)cc2c(c1Cl)Cc1cc([N+](=O)[O-])ccc1-2`, for which the growth was 72.6%.

Take `CCOC(=O)C(Br)=P(c1ccccc1)(c1ccccc1)c1ccccc1`: the growth was 99.9%.

As for `COc1ccc(-c2cc(-c3nnc(SCC(=O)Nc4ccc(C(C)=O)cc4)n3-c3ccccc3)c3ccccc3n2)cc1OC`, the growth was 98.7%.

In the case of `CC(=O)N1N=C(c2ccc(Nc3nc(NCCO)nc(NCCO)n3)cc2)CC1c1ccc(Cl)cc1` (stereo unspecified), the growth was 81.4%.

In the case of `COc1ccccc1NC(=O)c1sc2nc3c(cc2c1N)C(=O)CCC3`, the growth is 65.9%.

Take `CC1(C)CC2(C)CC(=O)C1C(C(=O)O)C2C(=O)O` (stereo unspecified): the growth was 108%.

As to `C(=C1c2ccccc2-c2ccccc21)c1ccncc1`, the growth is 58.6%.

On to `COc1cccc(N2CCN(c3cccc(C)n3)CC2)c1`, for which the growth is 99.6%.

In the case of `Cc1ccc(NC(=O)c2sc3nc4c(cc3c2N)C(=O)CCC4)cc1`, the growth is 73.2%.

Take `Nc1ccc(Oc2c(F)c(F)c(Oc3ccc(N)cc3)c(F)c2F)cc1`: the growth is 84.4%.

For the compound `CN(C)CCC(=O)Nc1ccc(-n2cc(-c3cccc(NC(=S)Nc4cccc(-c5cn(-c6ccc(NC(=O)CCN(C)C)cc6)nn5)c4)c3)nn2)cc1`, the growth was 89%.

Take `O=C1c2cc3c(cc2-c2c1c1ccc(Cl)cc1c(=O)n2CCCNCCO)OCO3`: the growth is -85.5% (active).

`O=C(CSc1nnc(-c2cc(-c3ccccc3)nc3ccccc23)o1)c1ccc(Br)cc1`: the growth is 107%.

On to `O=c1ncc(-c2ccc(C(F)(F)F)cc2)c(NC2CCCCCC2)[nH]1`, for which the growth was 25.7%.

`COc1ccc(C(=O)/C=C/c2ccc(C)cc2)cc1OC`: the growth is 51%.
